Data on seven molecules can be found in PubChem BioAssay (Tox21).

Each structure is given as a SMILES string. Unmarked numbers belong to inactive results. Results filed as inconclusive are left out. The source made the active and inactive calls. Unless noted, calls come from the whole dose curve.

The nature of assay [1]: Nuclear factor erythroid 2-related factor 2/antioxidant responsive element (Nrf2/ARE) small molecule agonists: qHTS cell viability counter screen in human keratinocytes (AID 1919968; active = well fitted curve in the direction sought with a large enough effect in the repeat runs; an effect the other way counts as inactive or inconclusive; note: nearly all actives have a fitted effect of over 55% in size; note: potency is the fitted concentration of half-maximal effect). Summed up: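 CellTiter-Fluor fluorescence, read 1 h after reagent, gave viability in the same wells as the ARE-luciferase assay. KeratinoSens cells (1,500/well) had 23 h compound exposure at 37 C/5% CO2 following 5 h plating.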

A short description of assay [2]: Nuclear factor erythroid 2-related factor 2/antioxidant responsive element (Nrf2/ARE) small molecule agonists: luciferase reporter gene qHTS assay in human keratinocytes (AID 1919969). Note: nearly all actives have a fitted effect of over 35% in size. A general note: A reporter such as luciferase makes a cellular process visible.
Assay [3] addresses Gonadotropin-releasing hormone receptor (Homo sapiens) (UniProt P30968). The assay is described as follows: Human gonadotropin-releasing hormone receptor (GnRHR) small molecule agonists, calcium flux assay in GnRHR-HEK293 cells (AID 1920063). Note: nearly all actives have a fitted effect of over 35% in size. Summed up:
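Agonist mode: compounds at 15 concentrations, in triplicate, went onto calcium dye-loaded GnRHR-HEK293 cells. Intracellular calcium was then followed as 480/540 nm fluorescence at 1 s intervals over 3 min.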
Background: Calcium flux is commonly read through the fluorescence of an indicator in the cells.

The target in assay [4] is KiSS-1 receptor (Homo sapiens) (UniProt Q969F8). The assay is described as follows: Human kisspeptin (KISS1R) small molecule agonists, calcium flux assay in KISS1R-HEK293 cells (AID 1920064; active = well fitted curve in the direction sought with a large enough effect in the repeat runs; an effect the other way counts as inactive or inconclusive). Summed up: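 Agonist mode: intracellular calcium rise tracked at 1 s intervals over 3 min (480/540 nm) immediately after compound addition to dye-loaded KISS1R-HEK293 stable cells. Each compound tested at 15 concentrations in triplicate.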
Chain of KiSS-1 receptor (Homo sapiens) (Q969F8 whole entry, looked up): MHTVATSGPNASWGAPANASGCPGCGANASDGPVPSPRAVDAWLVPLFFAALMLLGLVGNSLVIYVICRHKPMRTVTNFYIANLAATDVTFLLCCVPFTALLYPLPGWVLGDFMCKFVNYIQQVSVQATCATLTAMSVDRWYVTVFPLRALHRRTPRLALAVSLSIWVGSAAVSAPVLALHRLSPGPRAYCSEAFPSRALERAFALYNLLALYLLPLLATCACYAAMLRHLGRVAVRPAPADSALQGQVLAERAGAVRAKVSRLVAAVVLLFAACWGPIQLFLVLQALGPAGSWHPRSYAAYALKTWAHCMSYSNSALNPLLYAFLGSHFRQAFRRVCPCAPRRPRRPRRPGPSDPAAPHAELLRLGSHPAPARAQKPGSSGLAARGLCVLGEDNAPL

Assay [5] can be described thus: G protein-coupled receptor (GPCR) small molecule agonists, calcium flux assay: HEK293 wild type cell line counter screen (AID 1920065). The method in brief: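 Calcium flux counter screen: compound added in agonist mode at 15 concentrations in triplicate to dye-loaded parental HEK293 cells. Fluorescence (480/540) read kinetically for 3 min; ATP served as positive control.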

A short description of assay [6]: p53 small molecule agonists, cell-based qHTS assay with human liver microsomes (AID 1963577).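 Note: p53 response element beta-lactamase reporter cells with liver microsomes plus NADPH.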 Summed up:
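HLM-supplemented p53RE-bla reporter assay: 16 h compound exposure at 37 C, microsomes and NADPH each 0.5 mg/mL final, read by fluorescence intensity.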
A general note: In qHTS, concentration-response curves come from the screen itself.

Assay [7] in a line: p53 small molecule agonists, cell-based qHTS assay with rat liver microsomes (AID 1963578). Summed up:
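Quantitative HTS of the Tox21 10K library: p53RE-bla cells, rat liver microsomes plus NADPH at 0.5 mg/mL final each, 16 h at 37 C, beta-lactamase fluorescence detection.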

The nature of assay [8]: p53 small molecule agonists, cell-based qHTS assay with human liver microsomes: qHTS cell viability counter screen (AID 1963579). Note: nearly all actives have a fitted effect of over 45% in size. Summed up: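 Viability of p53RE-bla cells is measured as CellTiter-Glo luminescence following a 16 h, 37 C incubation with compound, liver microsomes from human donors and NADPH.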
A short description of assay [9]: p53 small molecule agonists, cell-based qHTS assay: qHTS cell viability counter screen (AID 1963581). Note: nearly all actives have a fitted effect of over 45% in size. Summed up:
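Counter screen read by CellTiter-Glo luminescence (ATP content, 30 min at room temperature), run in the same wells as the beta-lactamase reporter read. HCT-116 p53RE-bla cells saw compounds for 16 h at 37 C.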

A short description of assay [10]: p53 small molecule agonists, cell-based qHTS assay (AID 1963582; active = well fitted activation curve with a large enough effect in the signal ratio in the repeat runs, not every such curve was filed as active; the % refers to the signal ratio). The method in brief:
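Read-out is beta-lactamase FRET fluorescence after 2 h at room temperature with LiveBLAzer B/G substrate. p53 response element-bla cells were treated 16 h at 37 C with compounds in DMSO, added 5 h after seeding.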

Assay [11] concerns the target 5-hydroxytryptamine receptor 2A (Homo sapiens) (UniProt P28223). The assay is described as follows: 5-hydroxytryptamine receptor 2A (HTR2A) small molecule antagonists, cell-based qHTS assay (AID 1963586). Note: nearly all actives have a fitted effect of over 45% in size. The method in brief:
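CHO cells stably expressing human HTR2A were plated for 18 h at 37 C, then loaded with calcium dye for 1 h. Compounds were preincubated 5 min at room temperature before DOI (4 nM solution) was added. Kinetic fluorescence was read for 3 min.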

For assay [12], the target named is Muscarinic acetylcholine receptor M1 (Homo sapiens) (UniProt P11229). The assay is described as follows: Cholinergic receptor muscarinic 1 (CHRM1) small molecule antagonists, cell-based qHTS assay (AID 1963588). Note: nearly all actives have a fitted effect of over 40% in size. The method in brief: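 Compounds were tested at 15 concentrations in three independent runs. Dye-loaded CHRM1-CHO cells were exposed 5 min at room temperature before stimulation by acetylcholine added at 50nM. Intracellular calcium was read kinetically on FDSS for 3 min.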
Chain of Muscarinic acetylcholine receptor M1 (Homo sapiens) (P11229 whole entry, looked up): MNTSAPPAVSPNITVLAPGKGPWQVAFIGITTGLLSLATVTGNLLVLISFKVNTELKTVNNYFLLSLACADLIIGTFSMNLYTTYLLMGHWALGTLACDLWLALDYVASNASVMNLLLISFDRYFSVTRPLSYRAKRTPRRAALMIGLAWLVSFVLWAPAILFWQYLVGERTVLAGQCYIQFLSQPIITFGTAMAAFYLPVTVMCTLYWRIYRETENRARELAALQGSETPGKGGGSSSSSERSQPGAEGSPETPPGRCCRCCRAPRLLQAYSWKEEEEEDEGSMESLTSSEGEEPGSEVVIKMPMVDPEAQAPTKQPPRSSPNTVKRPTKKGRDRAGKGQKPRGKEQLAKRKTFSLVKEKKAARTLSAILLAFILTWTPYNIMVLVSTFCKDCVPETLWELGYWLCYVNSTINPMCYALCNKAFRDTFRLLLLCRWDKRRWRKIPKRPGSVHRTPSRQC

Assay [13] shares this target. In words: Cholinergic receptor muscarinic 1 (CHRM1) small molecule agonists, cell-based qHTS assay (AID 1963589). Note: nearly all actives have a fitted effect of over 35% in size. Summed up:
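Agonist-mode calcium-flux screen: compounds at 15 concentrations, three independent runs, were pin-transferred onto dye-loaded human CHRM1-CHO cells. Fluorescence was then recorded kinetically every second over minutes.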

Assay [14] can be described thus: cAMP Responsive Elements (CRE) small molecule agonists, cell-based qHTS assay (AID 1963590). Summed up: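 Agonist mode: compound added to CRE-bla HEK 293T cells (2,000/well, 18 h after plating) for 3 h at 37 C/5% CO2. Reporter activity detected via FRET beta-lactamase substrate, 2 h room-temperature loading.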
A short description of assay [15]: cAMP Responsive Elements (CRE) small molecule antagonists, cell-based qHTS assay (AID 1963591; active = well fitted inhibition curve with a large enough effect in the signal ratio in the repeat runs, not every such curve was filed as active; the % refers to the signal ratio). Summed up: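 Antagonist mode: compounds are added alongside the adenylyl cyclase activator NKH477 (0.25 uM final) to CRE-bla HEK293T cells for 3 h. LiveBLAzer FRET substrate, 2 h at room temperature, reports bla expression.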
Assay [16] addresses Beta-2 adrenergic receptor (Homo sapiens) (UniProt P07550). In words: Adrenergic beta2 receptor (ADRB2) small molecule antagonists, cell-based qHTS assay (AID 1963592). Note: series mostly up to about 92 µM; nearly all actives have a fitted effect of over 50% in size. Summed up: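 Assay format: CHO-ADRB2 cells, 18-20hr seeding at 37C/5% CO2, then compound plus 1nM isoproterenol agonist mix for 0.5hr RT. Homogeneous time-resolved fluorescence cAMP detection after 1hr, expressed as 665/615 nm ratio.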

Assay [17] has as its target D(2) dopamine receptor (Homo sapiens) (UniProt P14416). The assay is described as follows: Dopamine D2 receptor (DRD2) small molecule agonists, cell-based qHTS assay (AID 1963594). Note: nearly all actives have a fitted effect of over 35% in size. Summed up:
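cAMP accumulation in DRD2-HEK293 cells measured by HTRF after 1 h detection; compounds added 10 min before NKH477 (200nM […]) forskolin-analogue stimulation, 30 min at room temperature, with Ro20-1724 present at 0.1 mM final.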

Assay [18] shares this target. In words: Dopamine D2 receptor (DRD2) small molecule antagonists, cell-based qHTS assay (AID 1963595; active = well fitted inhibition curve with a large enough effect in the signal ratio in the repeat runs, with a control signal flat; the % refers to the signal ratio). The method in brief: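 Cells were plated and grown for 24 h at 37 °C. Ro20-1724 (0.1 mM final) went in first, then compound for 10 min. NKH477 (200 nM) with quinpirole (12 nM) followed for 30 min at RT, then HTRF detection reagents for 1 h.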
Assay [19] is described as follows: p53 small molecule agonists, cell-based qHTS assay with rat liver microsomes: qHTS cell viability counter screen (AID 1963580). Note: nearly all actives have a fitted effect of over 45% in size. The method in brief:
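Rat liver microsome (0.5 mg/mL final) and NADPH (0.5 mg/mL final) co-incubation with compounds for 16 h at 37 C on HCT-116 p53RE-bla cells; cytotoxicity taken from intracellular ATP luminescence.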

The target of assay [20] is 5-hydroxytryptamine receptor 2A (Homo sapiens) (UniProt P28223). The assay is described as follows: 5-hydroxytryptamine receptor 2A (HTR2A) small molecule agonists, cell-based qHTS assay (AID 1963587). Note: nearly all actives have a fitted effect of over 30% in size. Summed up:
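Kinetic calcium-flux fluorescence (2 min, 1 sec intervals) after compound addition in agonist mode. HTR2A-CHO cells were cultured 18 h, then dye-loaded 1 h at 37 C.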

Chain of D(2) dopamine receptor (Homo sapiens) (P14416 whole entry, looked up): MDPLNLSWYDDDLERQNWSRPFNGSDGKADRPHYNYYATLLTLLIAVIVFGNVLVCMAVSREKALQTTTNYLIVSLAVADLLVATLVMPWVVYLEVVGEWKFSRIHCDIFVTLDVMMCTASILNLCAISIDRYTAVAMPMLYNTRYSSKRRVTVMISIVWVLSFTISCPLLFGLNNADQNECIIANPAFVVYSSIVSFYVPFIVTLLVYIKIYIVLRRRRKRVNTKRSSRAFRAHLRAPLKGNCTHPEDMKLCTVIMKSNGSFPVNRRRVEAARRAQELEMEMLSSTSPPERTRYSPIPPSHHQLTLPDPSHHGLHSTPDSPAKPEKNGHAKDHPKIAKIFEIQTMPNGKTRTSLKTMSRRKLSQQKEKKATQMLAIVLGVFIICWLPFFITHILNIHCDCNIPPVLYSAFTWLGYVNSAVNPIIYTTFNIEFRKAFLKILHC
Chain of Beta-2 adrenergic receptor (Homo sapiens) (P07550 whole entry, looked up): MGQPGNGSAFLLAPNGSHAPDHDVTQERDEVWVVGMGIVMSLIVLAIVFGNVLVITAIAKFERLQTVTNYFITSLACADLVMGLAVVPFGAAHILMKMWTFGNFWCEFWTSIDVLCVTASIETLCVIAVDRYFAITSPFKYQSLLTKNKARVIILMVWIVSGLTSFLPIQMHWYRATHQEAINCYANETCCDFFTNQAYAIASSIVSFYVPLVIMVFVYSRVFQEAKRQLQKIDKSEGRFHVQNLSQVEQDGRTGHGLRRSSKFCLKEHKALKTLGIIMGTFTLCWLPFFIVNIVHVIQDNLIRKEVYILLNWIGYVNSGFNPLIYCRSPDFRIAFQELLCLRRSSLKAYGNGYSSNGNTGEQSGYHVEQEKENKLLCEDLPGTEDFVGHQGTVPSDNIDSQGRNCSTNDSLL
Chain of 5-hydroxytryptamine receptor 2A (Homo sapiens) (P28223 whole entry, looked up): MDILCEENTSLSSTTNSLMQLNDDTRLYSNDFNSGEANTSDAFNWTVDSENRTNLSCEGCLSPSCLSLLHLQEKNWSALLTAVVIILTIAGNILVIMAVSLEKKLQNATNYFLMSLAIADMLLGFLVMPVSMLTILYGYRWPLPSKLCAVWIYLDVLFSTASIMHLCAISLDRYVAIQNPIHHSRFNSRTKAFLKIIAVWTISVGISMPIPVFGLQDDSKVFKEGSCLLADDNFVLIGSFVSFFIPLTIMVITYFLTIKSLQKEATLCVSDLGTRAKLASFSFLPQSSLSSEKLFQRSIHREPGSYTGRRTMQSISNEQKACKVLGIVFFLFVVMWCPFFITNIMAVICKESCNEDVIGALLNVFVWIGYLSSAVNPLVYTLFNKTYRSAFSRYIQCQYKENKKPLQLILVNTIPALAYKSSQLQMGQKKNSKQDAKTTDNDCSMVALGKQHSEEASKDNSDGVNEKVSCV
Chain of Gonadotropin-releasing hormone receptor (Homo sapiens) (P30968 whole entry, looked up): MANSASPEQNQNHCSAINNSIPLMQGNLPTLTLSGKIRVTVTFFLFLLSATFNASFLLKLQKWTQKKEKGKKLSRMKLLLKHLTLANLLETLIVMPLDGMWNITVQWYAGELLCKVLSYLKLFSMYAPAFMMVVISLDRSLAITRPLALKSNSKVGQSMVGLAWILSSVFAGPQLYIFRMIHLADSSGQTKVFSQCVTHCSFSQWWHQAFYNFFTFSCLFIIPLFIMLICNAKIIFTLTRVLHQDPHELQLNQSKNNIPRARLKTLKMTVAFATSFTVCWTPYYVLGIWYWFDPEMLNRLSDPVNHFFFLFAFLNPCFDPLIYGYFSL

Regarding `CC(C)c1ccc(C=O)cc1`, the Potency result in assay [1], in [2], in [3], in [4], in assay [5] and in assay [6] was “inactive” throughout. For the same molecule, the Potency result in assay [7], in assay [8], in assay [9], in [10], in assay [11] and in assay [12] was “inactive” throughout. Also, the Potency entry in assay [13], in assay [14], in assay [15], in [16], in assay [17] and in assay [18] was “inactive” throughout.

For `O=C(c1ccc(Cl)cc1)c1ccc(Cl)cc1`, the Potency entry in assay [1], in assay [2], in [3], in [4], in assay [5] and in [6] was “inactive” in each case. Further, the Potency result in [7], in assay [8], in [19], in [11], in assay [20] and in [12] was “inactive” in each case. Moreover, the Potency result in [13], in assay [14], in assay [15], in assay [16], in assay [17] and in assay [18] was “inactive” throughout.

Turning to `Cc1c(O)cccc1C(=O)N[C@@H](CSc1ccccc1)[C@H](O)CN1C[C@H]2CCCC[C@H]2C[C@H]1C(=O)NC(C)(C)C`, the Potency in assay [1] is 11.9 µM (active). In addition, the Potency result in [2], in assay [3], in [4], in [5], in [6] and in assay [7] was “inactive” each time. In addition, the Potency result in assay [8], in [19], in assay [17] and in assay [18] was “inactive” each time.

`CC(C)c1ccc2c(C(C)C)cc(C(C)C)c(S(=O)(=O)O)c2c1`: the Potency entry in [1], in assay [2], in [3], in [4], in assay [5] and in assay [6] was “inactive” throughout. The Potency entry in assay [7], in [8], in assay [9], in assay [10], in [11] and in [20] was “inactive” each time. Also, the Potency entry in [12], in [13], in assay [14], in assay [15], in assay [16] and in [17] was “inactive” in each case. In addition, in assay [18], the Potency entry is “inactive”.

On to `COC(=O)CC(C(C)=O)C(=O)OC` (stereo not given), for which the Potency entry in assay [1], in assay [2], in assay [3], in assay [4], in [5] and in assay [6] was “inactive” throughout. Also, the Potency result in assay [7], in assay [8], in [9], in [10], in assay [11] and in [20] was “inactive” throughout. For the same molecule, the Potency entry in assay [12], in assay [13], in assay [15], in assay [16] and in [18] was “inactive” each time.

Take `C1=COCCC1`: the Potency entry in assay [1], in assay [2], in assay [3], in [4], in assay [5] and in assay [6] was “inactive” each time. For the same molecule, the Potency entry in [7], in assay [8], in assay [9], in [10], in [11] and in [20] was “inactive” throughout. Also, the Potency result in [12], in assay [13], in assay [14], in [15], in assay [16] and in assay [17] was “inactive” each time. The Potency entry in [18] was “inactive”.

With `Cc1ccc2c(c1)OCC(=O)CO2`, the Potency result in [1], in assay [2], in [3], in assay [4], in assay [5] and in assay [6] was “inactive” in each case. Also, the Potency result in assay [7], in assay [8], in assay [9], in assay [10], in assay [11] and in assay [20] was “inactive” throughout. Also, the Potency result in assay [12], in assay [13], in assay [14], in assay [15], in assay [16] and in assay [17] was “inactive” throughout.
